Measurements published in PubChem BioAssay AID1851 (National Center for Advancing Translational Sciences (NCATS), 2009).
The campaign covered roughly 16,000 compounds. About 2,600 (16%) were called active. Another 20% or so got no clear call; they are omitted. Calls follow the shape of the dose curve; as a rule, active = well fitted curve in the direction sought with a large enough effect; inconclusive = small, poorly fitted or top-dose-only effect, or effect the other way; inactive = no such curve, though single readings can be large or run the other way. These entries were drawn from the full list.

Molecular target: Cytochrome P450 2D6 (Homo sapiens) (UniProt P10635)
Experiment: Cytochrome panel assay with activity outcomes
Conditions: recombinant CYP, pro-luciferin dealkylation, luminescence, p450-cyp2d6; series mostly up to 57.1 µM
% is scaled to controls: 0 for no effect and ±100 for the full control effect.

Sequence of Cytochrome P450 2D6 (Homo sapiens) (P10635 whole entry, looked up): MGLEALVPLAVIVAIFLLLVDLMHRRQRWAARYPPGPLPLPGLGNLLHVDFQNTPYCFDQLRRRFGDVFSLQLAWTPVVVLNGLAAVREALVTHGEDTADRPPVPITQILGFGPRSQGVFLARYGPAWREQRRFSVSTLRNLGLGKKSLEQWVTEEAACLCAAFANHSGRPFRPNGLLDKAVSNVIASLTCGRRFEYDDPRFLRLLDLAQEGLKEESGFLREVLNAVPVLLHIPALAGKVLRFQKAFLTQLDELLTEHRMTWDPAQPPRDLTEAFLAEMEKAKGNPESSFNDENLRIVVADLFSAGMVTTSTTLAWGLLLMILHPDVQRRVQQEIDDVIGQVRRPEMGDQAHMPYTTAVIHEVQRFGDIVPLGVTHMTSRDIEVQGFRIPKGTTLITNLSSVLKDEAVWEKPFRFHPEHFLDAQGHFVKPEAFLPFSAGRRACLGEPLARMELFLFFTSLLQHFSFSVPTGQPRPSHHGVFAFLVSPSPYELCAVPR

AC50, inactive:
COC(=O)c1cc(NC(=O)N2c3ccccc3Sc3ccccc32)cc(C(=O)OC)c1, Cn1sc(NC(=O)c2ccccc2)nc1=O, Cc1cc(=O)oc(C)c1C(=O)Nc1ccc(Cl)cn1, O=c1nc2ccccc2c(NS(=O)(=O)c2ccc(Cl)cc2)n1-c1ccccc1, CC1(C)C(=O)C(c2ccccc2)=C2CN3C(=O)N(CCc4ccccc4)C(=O)C3(Cc3ccccc3)C=C21 (configuration not stated), COCCn1c(=O)c(-c2ccccc2)nc2cnc(Oc3cccc(Cl)c3)nc21, Cn1cc(C(=O)c2ccc(Cl)cc2Cl)cc1C(=O)O, C=CCSC1=Nc2sccc2C2=NC(=O)CN12, O=C(c1c[nH]c(=O)n(-c2ccccc2)c1=O)N1CCc2ccccc21, CCN(CC)c1ccc(N2C(=O)/C(=C\c3cccnc3)SC2=S)cc1, C=CCSc1nnc(NC(=O)COc2ccc3ccccc3c2)s1, CC(=O)c1cn(CCCCCCCCCCn2cc(C(C)=O)c(=O)[nH]c2=O)c(=O)[nH]c1=O, O=C(/C=C/c1ccco1)NC(=S)Nc1ccc(N2CCOCC2)c(Cl)c1, COc1ccc(C(=O)Nc2scc(-c3ccc(Cl)cc3Cl)c2C(N)=O)cc1, Cc1ccc(OCC(=O)N/N=C\c2c(C)n(C)c3ccccc23)c([N+](=O)[O-])c1, CCCC(CCC)C(=O)NNc1cc(=O)c2c(=O)n(C)c(=O)n(C)c2[nH]1, CN(C)CCCNC(=O)c1cc2c3ccccc3n(C)c2s1, Cn1nc(C(F)(F)F)c(/C=N/OC(=O)c2ccccc2Cl)c1SCc1ccc(Cl)cc1, Cc1cc2c(cc1C)NC(c1nc3ccccc3[nH]1)C1=C(CC(C)(C)CC1=O)N2 (configuration not stated), Cc1cc(C(F)(F)F)n2nc(-c3cnn(C)c3C(F)(F)F)cc2n1, Cc1noc(C)c1-c1cc(NCc2cccnc2)ncn1, COc1cc2nc(N3CCN(C(=O)c4ccco4)CC3)nc(N)c2cc1OC, Cc1cc(Oc2ccccc2)nc(-c2ccccc2)n1, N=c1nc(N2CCCCC2)cc(N)n1O, CCOC(=O)COc1ccc(/C=C/[N+](=O)[O-])c(OCC(=O)OCC)c1, CC(=O)NNc1nc2ccccc2s1, Cn1c(=O)c2c(nc(N3CCN(c4ccccn4)CC3)n2Cc2ccc(Cl)cc2Cl)n(C)c1=O, C#C[C@]1(O)CC[C@@H]2[C@H]3CCc4cc(OC)ccc4[C@@H]3CC[C@@]21C, CCN(CC)Cc1nc2c(c(=O)[nH]1)C1(CCCC1)Cc1ccccc1-2, Cc1cccc(C)c1NC(=O)CS(=O)CC(=O)NCCCc1ccccc1 (configuration not stated), COc1ccc(-c2cc(C3CCN(c4ccc(C(C)=O)cc4[N+](=O)[O-])CC3)[nH]n2)cc1, C=CCOc1cccc(/C=N/NC(=O)C(=O)NCc2ccco2)c1, CCn1c(-c2ccccc2Cl)nn(CC(=O)Nc2ccc(OC)cc2)c1=S, CC(=O)c1ccc(N2CCC(c3cc(-c4ccc(Cl)cc4)n[nH]3)CC2)c([N+](=O)[O-])c1, COc1ccc(NC(=O)N2CCCC3(CCN(C(=O)c4ccco4)CC3)C2)cc1, COc1cc(/C=N/NC(N)=O)c(Br)cc1OCC(=O)Nc1ccccc1C, COc1cc(C(=O)NCCC(C)C)c([N+](=O)[O-])cc1OC, CCOc1ccc(OCC)c(-c2c(=O)n(OCc3ccccc3C(=O)OC)c3ccccc3[n+]2[O-])c1, O=C(NNC(=O)C1CCCCC1)c1cnccn1, Cc1cccc(C(=O)NNC(=O)C2CCCO2)c1 (configuration not stated), CCOc1cc2[nH]c(=O)n(CCC(=O)NCc3ccc(OC)cc3)c(=O)c2cc1OCC, O=C(O)CCc1ccc(-c2ccc(Cl)cc2)n1CCC(=O)O

AC50, active:
CCCCCn1c(CN2CCCCC2C)nc2c1c(=O)n(C)c(=O)n2C (configuration not stated) 14.1 µM, CN(CCCNC(=O)C1CCN(S(=O)(=O)c2cccc3nsnc23)CC1)Cc1ccccc1 5.01 µM, CCOc1cccc(OCCCNCCCOC)c1 11.2 µM, CC(=O)N1CCC2(CC1)CCN(C(=O)Nc1cccc(F)c1)CC2 3.16 µM, O=C1C(=O)N(Cc2ccc(Cl)c(Cl)c2)c2ccccc21 3.98 µM, O=C(NCCCN1CCN(Cc2ccccc2)CC1)C1CCN(S(=O)(=O)N2CCCC2)CC1 3.98 µM, Cc1ccccc1NC(=O)CSc1nnc(-c2ccccc2)n1-c1ccccc1 1.78 µM, O=C(Nc1ccccc1C(=O)Nc1ccc2c(c1)OCO2)c1ccco1 12.6 µM, COc1ccc2[nH]cc(CCNc3ncnc4ccc(-c5ccccc5CN(C)C)cc34)c2c1 10 µM, COCC(=O)O[C@]1(CCN(C)CCCc2nc3ccccc3[nH]2)CCc2cc(F)ccc2[C@@H]1C(C)C 0.316 µM, O=C(NCCCN1CCC(Cc2ccccc2)CC1)C1CCN(S(=O)(=O)N2CCOCC2)CC1 12.6 µM, Cc1ccc(N=Cc2cc(C)n(C3CCCC3)c2C)cc1 15.8 µM, COc1cc(CNCCN2CCOCC2)ccc1OCc1ccccc1Cl 11.2 µM, c1ccc(-c2cccc(N3CC4(CCNCC4)C3)c2)cc1 20 µM, Cc1cccc(CNc2ncnc3ccc(-c4c(C)noc4C)cc23)c1 15.8 µM

activity, negative = inhibition, inactive:
O=C(NC[C@@H](O)CO)c1c(I)c(C(=O)NC[C@@H](O)CO)c(I)c(N(CCO)C(=O)CO)c1I 6.36% [at 25.6 µM], O=S(=O)(O)c1ccc(N=Nc2ccc3c(S(=O)(=O)O)cccc3c2O)c2ccccc12 -18.7% [at 11.4 µM], O=[N+]([O-])c1nccn1C[C@H](O)CN1CCCCC1 9.02% [at 11.4 µM], CC(C)c1ccc(/C=C2\C=C(c3ccc4ccccc4c3)OC2=O)cc1 2.54% [at 11.4 µM], N/C(=N\O)c1cn([C@@H]2O[C@@H](CO)[C@H](O)[C@@H]2O)c2ncnc(NO)c12 14.4% [at 11.4 µM], COC(=O)[C@H](CCSC)NC(=O)C/C=C\[C@@H](C)[C@@H](CO)OC 8.79% [at 11.4 µM], O=C(O)[C@H]1CCCC[C@@H]1C(=O)Nc1nc2ccccc2[nH]1 -3.05% [at 11.4 µM], COC(=O)[C@@H]1O[C@@H](c2c(OC)c(OC)c(C)c(OC)c2OC)[C@H](C)[C@@H](O)[C@@H]1C 15.2% [at 11.4 µM], COC(=O)C/C=C1\c2ccccc2[C@H](OC)[C@H]1C 5.25% [at 11.4 µM], Cc1cc(-c2cc(C)c(O)c(C(C)(C)C)c2)cc(C(C)(C)C)c1O -4.06% [at 11.4 µM]
